Our source for the inhibition values is PubChem BioAssay AID630 (Emory University Molecular Libraries Screening Center, 2007).

Molecules are shown by their SMILES. Screen size: about 88,000 compounds; about 260 (0.3%) were called active.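 How the source made its calls: active means compounds that reduce the energy-transfer binding signal between the protein and its labelled peptide by more than half; inactive means the rest.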 The full list was thinned out, with actives kept by preference.

The assay deals with Mothers against decapentaplegic homolog 3 (Homo sapiens) (UniProt P84022). The experiment in a line: Smad3/FoxH1 peptide binding inhibitors, primary screen, biochemical, TR-FRET (AID 630).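 Further: 0% = Smad3 plus labelled peptide maximal FRET and 100% = peptide-only background.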 The settings on record: TR-FRET Smad3/Dy647-FoxH1 peptide binding, europium anti-His; at 25 µM; stronger effect = higher value. On the technique in general: TR-FRET usually uses a lanthanide donor and a delayed reading to cut background.
Mothers against decapentaplegic homolog 3 (Homo sapiens), sequence (P84022 whole entry, looked up): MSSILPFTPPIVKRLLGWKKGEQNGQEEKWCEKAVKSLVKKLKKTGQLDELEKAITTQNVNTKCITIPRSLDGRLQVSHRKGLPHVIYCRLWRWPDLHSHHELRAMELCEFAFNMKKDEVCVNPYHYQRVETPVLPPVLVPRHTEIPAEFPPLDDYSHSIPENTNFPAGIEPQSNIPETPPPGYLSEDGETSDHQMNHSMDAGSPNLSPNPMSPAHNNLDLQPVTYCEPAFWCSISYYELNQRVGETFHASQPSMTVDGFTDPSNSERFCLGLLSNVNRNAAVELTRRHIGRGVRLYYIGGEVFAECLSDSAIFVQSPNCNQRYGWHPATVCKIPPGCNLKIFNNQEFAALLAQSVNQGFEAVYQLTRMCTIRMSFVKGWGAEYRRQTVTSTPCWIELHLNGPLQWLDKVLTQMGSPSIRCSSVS
As usually defined, the inhibition is the drop in the measured response relative to a control, in per cent. In the case of `C[C@@]12CC[C@H]3c4ccc(O)cc4CC[C@@H]3[C@H]1CC[C@H]2OC(=O)CCC1CCCC1`, the inhibition is 39.6% (inactive).

On to `N#CC1=C(SCc2ccc(C#N)cc2)N=C(N)C(c2nc(-c3ccccc3)cs2)C12CCCCC2` (centres undefined), for which the inhibition was -3.23% (inactive).

Consider `O=C(NC1(C(F)(F)F)NC(=O)N(Cc2cccnc2)C1=O)c1ccccc1Cl` (centres undefined), for which the inhibition is 40.1% (inactive).

`COc1ccc(S(=O)(=O)N2CCOCC2)c(C)c1C`: the inhibition was 15.3% (inactive).

On to `Cc1cc(SCC(=O)c2ccccc2)nc(SCC(=O)c2ccccc2)n1`, for which the inhibition was -1.72% (inactive).

For `Cn1cc(S(=O)(=O)N2CCN(c3ccc(F)cc3)CC2)c(=O)n(C)c1=O`, the inhibition is -0.19% (inactive).

Take `COc1ccc(C2=NO[C@@H]3C(=O)N(Cc4ccccc4)C(=O)[C@H]23)cc1OC`: the inhibition is 4.9% (inactive).

Turning to `Cc1ccc(S(=O)(=O)N(c2cccc(C)c2)C2CCS(=O)(=O)C2)cc1` (centres undefined), the inhibition is 0.21% (inactive).

As for `COc1ccc(NC(=O)C(CC(C)C)NS(=O)(=O)c2ccc3c(c2)CCN3C(C)=O)cc1OC` (centres undefined), the inhibition is 2.09% (inactive).

Take `COc1ccc(S(=O)(=O)N/N=C\c2ccc(OC)c(COc3ccc(C)cc3[N+](=O)[O-])c2)cc1`: the inhibition is -3.11% (inactive).

For `C/C(N[O-])=C(\C)[N+]([O-])=[Co].CC(=N\[O-])/C(C)=N/[O-].[CH2-]CCN1CCOCC1.c1ccncc1`, the inhibition is 25% (inactive).

With `O=C(NCCCCCCNC(=O)NCc1ccco1)NCc1ccco1`, the inhibition was 10.3% (inactive).

As to `COc1ccc(Nc2cc(=O)oc3ccccc23)cc1`, the inhibition is 1.47% (inactive).

Take `COC(=O)Nc1ccc(S(=O)(=O)N2CCN(CCN3C(=O)C4C5C=CC(C5)C4C3=O)CC2)cc1` (centres undefined): the inhibition was 6.97% (inactive).

On to `Cc1ccc(/C=N/NC(=O)Cn2nc(C)c(Br)c2C)o1`, for which the inhibition was 21.4% (inactive).

Consider `Cc1nn(Cc2ccccc2)c2c1C(c1ccccc1)C(C#N)=C(N)O2` (centres undefined), for which the inhibition is 5.74% (inactive).

Take `CCOc1ccc(CN(Cc2ccco2)S(=O)(=O)c2ccc(-n3cnnn3)c(OC)c2)cc1`: the inhibition is -8.78% (inactive).

For `Cn1c(Cn2nnc3ccccc32)nnc1SCC(=O)c1ccccc1F`, the inhibition was 16.9% (inactive).

`N#CC1=C(N)N(c2ccccc2)C2=C(C(=O)CCC2)C1c1ccccc1` (centres undefined): the inhibition is -6.32% (inactive).

Take `O=C(O)/C=C/C(=O)Nc1ccc2c(c1)-c1ccccc1C2`: the inhibition is 0.91% (inactive).

In the case of `Cc1c(O)c(Br)c(C)c(O)c1Br` (tested in a mixture with another compound), the inhibition was 94% (active).

In the case of `COc1ccc(C)cc1S(=O)(=O)NCCc1ccccc1`, the inhibition is 7.34% (inactive).

With `COc1ccc(C2(CNC(=O)C(c3ccccc3)c3ccccc3)CCOCC2)cc1OC`, the inhibition was 3.2% (inactive).

For the compound `O=C(OCC#CCSc1nnc(-c2ccncc2)o1)c1sc2ccccc2c1Cl`, the inhibition is 8.98% (inactive).

Consider `COc1ccc(C(=O)OCC(=O)NCC2CCCCC2)cc1S(=O)(=O)N1CCCc2ccccc21`, for which the inhibition is 0.19% (inactive).

As to `Cc1cccc(N2CCN(C(=O)c3cnn4c(C(F)F)cc(-c5ccccc5)nc34)CC2)c1C`, the inhibition is 8.08% (inactive).

In the case of `CS(=O)(=O)N(CC(=O)N1CCN(c2ccc(F)cc2)CC1)C1CCCCC1`, the inhibition is -8.5% (inactive).

For `CCc1c(O)cc2n(c1=O)-c1ccccc1C2(C)C`, the inhibition was 7.56% (inactive).

On to `CC1=NN(c2ccccc2)C(=O)[C@H]1N=Nc1ccc(S(N)(=O)=O)cc1`, for which the inhibition is -0.1% (inactive).

Take `CN(C)c1ccc(CNC2C3CC4CC(C3)CC2C4)cc1` (centres undefined): the inhibition is 8.16% (inactive).

Regarding `COc1ccc(-c2nc3ccccc3n2CCC(C)C)cc1OC`, the inhibition is -3.34% (inactive).

In the case of `CCc1ccccc1NC(=O)CN(C)S(=O)(=O)c1ccc2c(c1)c(=O)n(C)c(=O)n2C`, the inhibition was -4.79% (inactive).

Take `COC(=O)c1cc(NC(=O)CC2C(=O)NCCN2C(=O)c2ccc(F)cc2)cc(C(=O)OC)c1` (centres undefined): the inhibition was -2.76% (inactive).

Consider `COc1ccc(C(C#N)Nc2ccccc2C)cc1` (centres undefined), for which the inhibition is -2.51% (inactive).

Turning to `Cn1nc(-c2ccccc2)c(-c2nc(-c3ccc(Cl)cc3)no2)c1Cl`, the inhibition is 2.93% (inactive).

On to `Cc1cccc(NC(=O)/C(=C\c2ccco2)NC(=O)c2ccccc2)c1`, for which the inhibition is -5.56% (inactive).

Take `O=C(Cc1c(O)c2ccccc2[nH]c1=O)NCc1ccccc1`: the inhibition was 7.06% (inactive).

For the compound `O=C(c1cccc(N2CCCC2=O)c1)N1CCOCC1`, the inhibition was -6% (inactive).

Consider `COc1ccc2c(c1)cc1n2CCN=C1NN`, for which the inhibition is 17.3% (inactive).

Regarding `Cc1ccc(C2NC(=S)NC3=C2N2CCC3CC2)cc1` (centres undefined), the inhibition is 2.12% (inactive).

Take `Cc1cc2nc(SCCN3CCOCC3)[nH]c2cc1C`: the inhibition was 2.4% (inactive).

As to `Cc1ccc(-c2nc3ccccc3[nH]2)cc1N`, the inhibition is 10.8% (inactive).

As for `CCc1cccc(C)c1N(C(=O)Cn1c(CO)nc2ccccc21)C(C)COC` (centres undefined), the inhibition is -3.83% (inactive).

As to `Cc1cc(C)c(S(=O)(=O)N2C=CC(C(F)(F)F)=NCC2)c(C)c1`, the inhibition was -6.95% (inactive).

Regarding `COC(=O)c1ccc(Cc2ccccc2)o1`, the inhibition was 6.44% (inactive).

As to `FC(F)(F)c1ccc2nnc(-c3c(Cl)cccc3Cl)n2c1`, the inhibition is -1.74% (inactive).

Turning to `O=C(NCC(=O)N(Cc1cccs1)C(C(=O)NC1CCCCC1)c1ccco1)c1cccs1` (centres undefined), the inhibition was 0.62% (inactive).

Turning to `CCN1C(=O)C(CC(=O)Nc2cc(C)ccc2C)SC1=Nc1ccc(S(N)(=O)=O)cc1` (centres undefined), the inhibition is -12.6% (inactive).

In the case of `COc1ccc(C(=O)Nc2ccc(CN3CCOCC3)cc2)cc1`, the inhibition is 11% (inactive).

For the compound `O=C(c1ccco1)N1CCN(C(=O)C2CCCN(S(=O)(=O)c3cccc4nsnc34)C2)CC1` (centres undefined), the inhibition was -9.4% (inactive).

As for `N#C/C(=C(\O)CCl)c1nnc2n1CCCCC2`, the inhibition was 0.54% (inactive).

In the case of `O=C(CSCc1ccccc1)N1CCc2ccccc21`, the inhibition was -1.3% (inactive).

Regarding `N#C/C(=C\c1ccccc1)c1n[nH]c(Cn2cncn2)n1`, the inhibition is 8.55% (inactive).

`COC(=O)c1nc(NC(=O)c2ccccc2)n[nH]1`: the inhibition was 1.94% (inactive).

`CCn1c(C)nc2cc(C(=O)NNS(=O)(=O)c3ccc(C)cc3C)ccc21`: the inhibition is 2.77% (inactive).

Take `CC(=O)c1ccc(-n2nnnc2SCC(=O)N2CCN(C(=O)c3ccco3)CC2)cc1`: the inhibition is 6.3% (inactive).

Turning to `FC(F)(F)c1cnc(Oc2ccccc2-c2nnc(-c3ccc(Cl)cc3)o2)c(Cl)c1`, the inhibition is 6.7% (inactive).

With `COC(=O)c1ccccc1Sc1c(/C=N/OCc2ccc(Cl)cc2)c(C(F)(F)F)nn1C`, the inhibition was 1.08% (inactive).

Turning to `CC1CCN(C(=O)c2cc3nc(C4CC4)cc(C(F)(F)F)n3n2)CC1`, the inhibition is 6.46% (inactive).

On to `CCCCCCOc1ccc(OC(=O)c2cccnc2)cc1`, for which the inhibition was 0.33% (inactive).

As to `CC(C)(C)c1ccc(C(=O)NCC(=O)OCN2C(=O)c3ccccc3C2=O)cc1`, the inhibition was -15.4% (inactive).

On to `COc1ccc(N/N=C2/CCCCC2=O)cc1`, for which the inhibition is -1.11% (inactive).

In the case of `Cc1ccc(C2C(C#N)C(C#N)N3CCCN23)cc1` (centres undefined), the inhibition is -8.98% (inactive).

Consider `COC(=O)c1ccc(NC(=O)c2ccco2)cc1`, for which the inhibition is 66.7% [fluorescence artefact?] (active).

On to `Cc1cc(C)cc(N(CC(=O)N2CC=C(c3ccccc3)CC2)S(=O)(=O)c2c(C)noc2C)c1`, for which the inhibition was -9.86% (inactive).

As for `O=C(O)[C@@H]1CCc2ccc3ccccc3c2[C@H]1c1cccc2ccccc12`, the inhibition is -9.06% (inactive).

For the compound `OCCNc1nc2ccccc2[nH]1`, the inhibition was 3.77% (inactive).

With `CCOCCCNC(=O)C(NC(=O)CNC(=O)c1ccccc1)c1ccc(C)cc1` (centres undefined), the inhibition is -6.68% (inactive).

As to `O=C(O)c1nn(-c2ccc(Cl)cc2)c2c1C(=O)c1ccccc1C2=O`, the inhibition was 53.4% (active).

Take `CCC(c1nnnn1C1CCCC1)N1CCN(C(=O)c2ccco2)CC1` (centres undefined): the inhibition was 56.9% (active).

As for `CC1(C)C2CCC13CS(=O)(=O)NC3C2` (centres undefined), the inhibition was 7.24% (inactive).

In the case of `Cc1cccc(C(=O)O)c1C[C@@H]1NCC[C@@H]2c3ccccc3N[C@@H]12`, the inhibition was 8.15% (inactive).

Consider `CCOc1ccc(NC(=O)C2CCCN(C(=O)Nc3ccccc3)C2)cc1` (centres undefined), for which the inhibition was 10.5% (inactive).

For `CC1=CC(=O)C=CC1(C)C(Cl)(Cl)Cl` (centres undefined), the inhibition is -10.9% (inactive).

As to `O=C1CSC(c2ccc(Cl)cc2)N1` (centres undefined), the inhibition is 13.1% (inactive).

For the compound `COc1cc(N2CCCC2)c(OC)cc1/C=C(/C#N)c1cccc(Br)c1`, the inhibition is 0.41% (inactive).

In the case of `Cc1ccccc1-n1c(C)cc(/C=C2\NC(=O)NC2=O)c1C`, the inhibition was 10.8% (inactive).

As for `CCOC(=O)NC(C(F)(F)F)(C(F)(F)F)P(=O)(c1ccccc1)c1ccccc1`, the inhibition is 6.78% (inactive).

With `CC(=O)C1=C(C)NC(=O)NC1c1cc(Br)ccc1OCC#N` (centres undefined), the inhibition was 5.31% (inactive).

Take `CCCCN1C(=O)CC(N2CCOCC2)C1=O` (centres undefined): the inhibition was -0.67% (inactive).

For the compound `Cc1cc(Cl)c(S(=O)(=O)N(C)C)cc1OCC(N)=O`, the inhibition was -1.09% (inactive).

`O=C(C1=C(O)C(=O)N(Cc2ccccc2)C1c1ccco1)c1ccco1` (centres undefined): the inhibition is 12.4% (inactive).

Take `COc1ccc(S(=O)(=O)Nc2ccc(F)cc2)c(C)c1C`: the inhibition was -18.5% (inactive).

As to `CC(C)C(c1nnnn1CCc1ccccc1)N1CCN(C(=O)c2ccco2)CC1` (centres undefined), the inhibition was -1.2% (inactive).

`CCOc1cc2[nH]c(=S)n(Cc3ccc(C(=O)NCCOC)cc3)c(=O)c2cc1OCC`: the inhibition is -0.98% (inactive).

Take `CCCCOc1ccc(N(CC(=O)NCC2CCCO2)C(=O)CCC(=O)Nc2cc(C)ccn2)cc1` (centres undefined): the inhibition was 2.38% (inactive).

For the compound `CCOC(=O)c1c(NC(=O)CCl)sc(C(=O)N(CC)CC)c1C`, the inhibition was 14.1% (inactive).

`CC(C)(C)NC(=O)CN(Cc1cccs1)C(=O)CNS(=O)(=O)c1ccccc1`: the inhibition is -8.34% (inactive).

Turning to `Cc1ccc(NC(=O)CSCC(=O)N2CCOCC2)cc1`, the inhibition was 8.2% (inactive).

Take `O=C(Nc1cccc2ccccc12)N1CCN(Cc2ccc3c(c2)OCO3)CC1`: the inhibition is 8.91% (inactive).

With `CCN1CCN(c2ncnc3c2oc2nc(C)c4c(c23)CC(C)(C)OC4)CC1`, the inhibition was -8.93% (inactive).

Regarding `OC[C@@H]1O[C@H](n2cnc3c(SCc4ccccc4)ncnc32)[C@H](O)[C@H]1O`, the inhibition was 4.63% (inactive).

With `COCCOCCn1cnc2ccccc21`, the inhibition is 8.15% (inactive).

`O=C(Nc1ccc2c(c1)OCCO2)C(c1ccc(F)cc1)N1CCCCC1` (centres undefined): the inhibition was -0.28% (inactive).
